Measurements: PubChem BioAssay (NCATS)
Where “and” joins values, the source holds several entries; their conditions need not be identical. Equal entries are not always repeated. Inconclusive results are not listed. Where a call stands in place of a potency, no number is given. Calls of active or inactive are those of the source. Unless noted, calls come from the whole dose curve; as a rule, active = well fitted curve in the direction sought with a large enough effect; inconclusive = small, poorly fitted or top-dose-only effect, or another doubt; inactive = no such curve, though single readings can be large; an effect the other way counts as inactive or inconclusive.

Legend:
[1] = AP1 Signaling Pathway (AID 357; active = well fitted curve in either direction with a large enough effect, not every such curve was filed as active;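 note: ME-180 reporter cells stimulated with EGF at its EC50 level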); conditions: ME-180 AP-1-bla reporter, EGF-induced, beta-lactamase ratio, 5 h; at 17.2 µM (top of the series)
Outline: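 Cells are seeded overnight, exposed to compound titrations and an EC50 level of EGF for 5 hours at 37 °C, then loaded with CCF4 dye for 2.5 hours. Beta-lactamase activity under the AP-1 element is read as a blue/green ratio.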

[2] = NFAT Signaling Pathway (AID 444; active = well fitted curve in either direction with a large enough effect, not every such curve was filed as active;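 note: carbachol stimulus at about its EC50 of 1 µM final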); conditions: Jurkat NFAT-bla M1, carbachol, beta-lactamase ratio, 5 h; at 17.2 µM (top of the series)
Outline: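 Read-out: CCF4 FRET ratio (460 nm/530 nm) after 1 h RT dye loading, used for %activity and AC50 from titration series. Cells: Jurkat NFAT-β-lactamase/M1 line, treated with compound plus 1 uM carbachol for 5 h, 37 °C.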

[3] = Stat Signaling Pathway (AID 446; active = well fitted curve in either direction with a large enough effect, not every such curve was filed as active;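 note: ME-180 cervical cancer cells given 40 pM IL-6 alongside compound; SIE-controlled beta-lactamase reporter measured as 460/530 nm FRET emission ratio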); conditions: ME-180 (cervical carcinoma) SIE beta-lactamase reporter, IL-6 stimulated, 5 h; at 17.2 µM (top of the series)
Outline: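 Emission at 460 and 530 nm (excitation 405 nm) reports SIE-controlled beta-lactamase in ME-180 cells. Cells received compound with 40 pM IL-6 for 5 hrs at 37 C; data scaled between 300 pM IL-6 and 125 nM JAK-inhibitor controls.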

[4] = target: Glucocorticoid receptor (Homo sapiens) (UniProt P04150); assay: GR-GFP Redistribution (AID 450;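 active = compounds whose dose series gives a full or clear partial fitted curve of increased nuclear translocation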; note: potency is the fitted concentration of half-maximal effect); conditions: U2OS GR-GFP nuclear translocation, laser cytometry, 2 h
[5] = target: Glucocorticoid receptor (Homo sapiens) (UniProt P04150); assay: GR-EFC Redistribution (AID 451; calls by dose curve; note: potency is the fitted concentration of half-maximal effect); conditions: CHO-K1 GR-EFC translocation, beta-gal luminescence, 2 h
Outline: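 Translocation of GR-ED fusion to nuclear EA restores b-gal, read by luminescence after 1 h room-temperature detection. Engineered CHO-K1 biosensor cells, 1,000/well, exposed 2 h at 37 C to titrations up to 46 uM final.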

[6] = target: Mitogen-activated protein kinase 10 (Mus musculus) (UniProt Q61831); assay: JNK3 AlphaScreen Assay (AID 530; active = well fitted curve in either direction with a large enough effect, not every such curve was filed as active;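 note: kinase came from lysate of stimulated human HepG2 cells; signal reports phosphorylation of biotinylated GST-cJun 1-79 at Ser73 with 10 µM ATP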)
Outline: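 Kinase buffer: 20 mM Tris-HCl pH 7.6, 10 mM MgCl2, 1 mM DTT, 0.1 mM Na3VO4, 0.01% Tween-20; ATP 10 uM. Substrate biotin-GST-cJun(1-79), enzyme from activated HepG2 lysates. Detection by Ser73 phospho-antibody AlphaScreen.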

[7] = target: 3',5'-cyclic-AMP phosphodiesterase 4B (Homo sapiens) (UniProt Q07343); assay: qHTS Assay for Inhibitors of PDE-IV (AID 607; active = well fitted activation curve with a large enough effect in the main read-out, with a control signal flat, not every such curve was filed as active)
Outline: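 The readout is membrane depolarisation from a cAMP-sensing CNG channel, detected with a potential dye at ex 535/em 590. Cells were HEK293-derived (endogenous PDE-IV) at 1000 cells/well, titrated up to 22.9 uM final.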

[8] = qHTS Assay for Lipid Storage Modulators (AID 1519; calls by dose curve); conditions: Drosophila S3 cells, BODIPY lipid droplet/cell ratio, laser cytometry, cells loaded with oleic acid
Outline: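 Cells seeded at 5,000 per well were treated with compounds over a concentration series and loaded with oleic acid (400 uM, as added). Lipid droplet fluorescence (488 nm excitation, 500-530 nm channel) was read by laser-scanning cytometry and normalized to 20 uM Triacsin C.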

[9] = target: Ubiquitin carboxyl-terminal hydrolase 1 (Homo sapiens) (UniProt O94782); assay: Inhibitors of USP1/UAF1: Pilot qHTS (AID 504865);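 note: rhodamine fluorescence freed from ubiquitin-rhodamine substrate followed over time; top concentration of the series differs between compounds; nearly all actives have a fitted effect of over 35% in size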
Outline: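 1nM USP1/UAF1 + cpd, 15 min RT; start w/ Ub-Rho 150nM final; kinetic FL 480/540 nm, 6 reads q60 s. Buffer 50mM HEPES pH 7.8, 0.5mM EDTA, 1mM TCEP, 0.01% Tween-20, 0.1 mg/ml BSA.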

[10] = target: DNA dC->dU-editing enzyme APOBEC-3G (Homo sapiens) (UniProt Q9HC16); assay: qHTS for inhibitors of Vif-A3G interactions: Validation (AID 588379)
Outline: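 Yellow fluorescence (Ex 488, Em 500-530) of Vif-coexpressing HeLa A3G-eYFP cells, scanned by Acumen cytometer, reports blocked A3G degradation. Cells plated at 700/well overnight at 37 deg C before compound addition, then a further overnight compound incubation at 37 deg C.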

[11] = tested on: Zika virus NS2B-NS3 protease; assay: Primary screen GU AMC qHTS for Zika virus inhibitors (AID 1347154); note: nearly all actives have a fitted effect of over 70% in size
Outline: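 Fluorogenic AMC-substrate cleavage by noncovalent NS2B-NS3 protease complex (25 nM, pH 8.0 Tris buffer with Tween 20) followed for 15 minutes at room temperature (~20% conversion). Percent inhibition from ex340/em450 signal change, fitted by 4-parameter Hill equation.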

[12] = Primary qHTS for small molecule stabilizers of the endoplasmic reticulum resident proteome: Secreted ER Calcium Modulated Protein (SERCaMP) assay (AID 1508630)
Outline: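 The SH-SY5Y reporter protocol was run at 3 concentrations up to 38.3 uM (primary) or 11 concentrations (follow-up): 16 h compound, 100 nM thapsigargin for 4 h, then extracellular luciferase luminescence.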

[13] = target: Rap guanine nucleotide exchange factor 3 (Homo sapiens) (UniProt O95398); assay: Confirmatory qHTS for antagonist of cAMP-regulated guanine nucleotide exchange factor 3 (EPAC1) (AID 1645880); note: nearly all actives have a fitted effect of over 55% in size
Outline: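 Released BODIPY-GDP fluoresces less than Rap1-bound BODIPY-GDP; the signal is followed at 480/540 nm at 5-min intervals over 30 min, after 5 min at room temperature. Reactions contain 100 nM EPAC1, 250 nM RAP1B-BODIPY-GDP and 50 uM GDP; results are normalized to ATA and DMSO.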

[14] = target: Rap guanine nucleotide exchange factor 3 (Homo sapiens) (UniProt O95398); assay: Confirmatory qHTS for agonist of cAMP-regulated guanine nucleotide exchange factor 3 (EPAC1) (AID 1645881);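 note: EPAC1 catalysed release of BODIPY-GDP from Rap1B seen as fluorescence loss; nearly all actives have a fitted effect of over 75% in size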
[15] = target: Rap guanine nucleotide exchange factor 4 (Homo sapiens) (UniProt Q8WZA2); assay: Confirmatory qHTS for agonist of cAMP-regulated guanine nucleotide exchange factor 4 (EPAC2) (AID 1645884);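 note: nucleotide exchange releases bodipy-GDP from Rap1 and this lowers its fluorescence; nearly all actives have a fitted effect of over 65% in size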
[16] = target: Rap guanine nucleotide exchange factor 4 (Homo sapiens) (UniProt Q8WZA2); assay: Confirmatory qHTS for antagonist of cAMP-regulated guanine nucleotide exchange factor 4 (EPAC2) (AID 1645885); note: nearly all actives have a fitted effect of over 25% in size
[17] = target: Cytochrome P450 1A2 (Homo sapiens) (UniProt P05177); assay: p450-cyp1a2 (AID 410; calls by dose curve)
Outline: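 20nM CYP1A2, 100uM Luciferin-ME (=Km), 100mM KPO4; cpd 10 min RT; +NADPH regen, 60 min RT; stop/detect 20 min; luminescence. Normalized to furafylline 57 uM = full inhibition.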

[18] = measured here: cell count channel max response
[19] = measured here: lipid channel max response

DNA dC->dU-editing enzyme APOBEC-3G (Homo sapiens), sequence (Q9HC16 whole entry, looked up): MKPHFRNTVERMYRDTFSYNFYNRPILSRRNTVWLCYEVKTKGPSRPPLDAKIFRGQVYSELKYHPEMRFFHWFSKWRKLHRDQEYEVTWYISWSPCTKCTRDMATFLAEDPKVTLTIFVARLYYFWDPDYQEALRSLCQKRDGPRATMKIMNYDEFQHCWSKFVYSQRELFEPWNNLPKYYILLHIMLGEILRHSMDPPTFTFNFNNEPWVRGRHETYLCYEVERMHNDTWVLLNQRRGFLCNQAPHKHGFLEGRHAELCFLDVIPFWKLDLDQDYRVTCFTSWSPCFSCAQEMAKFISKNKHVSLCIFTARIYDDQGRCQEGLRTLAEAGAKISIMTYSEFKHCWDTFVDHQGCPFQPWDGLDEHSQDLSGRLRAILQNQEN
Glucocorticoid receptor (Homo sapiens), sequence (P04150 whole entry, looked up, the tested form may be a part): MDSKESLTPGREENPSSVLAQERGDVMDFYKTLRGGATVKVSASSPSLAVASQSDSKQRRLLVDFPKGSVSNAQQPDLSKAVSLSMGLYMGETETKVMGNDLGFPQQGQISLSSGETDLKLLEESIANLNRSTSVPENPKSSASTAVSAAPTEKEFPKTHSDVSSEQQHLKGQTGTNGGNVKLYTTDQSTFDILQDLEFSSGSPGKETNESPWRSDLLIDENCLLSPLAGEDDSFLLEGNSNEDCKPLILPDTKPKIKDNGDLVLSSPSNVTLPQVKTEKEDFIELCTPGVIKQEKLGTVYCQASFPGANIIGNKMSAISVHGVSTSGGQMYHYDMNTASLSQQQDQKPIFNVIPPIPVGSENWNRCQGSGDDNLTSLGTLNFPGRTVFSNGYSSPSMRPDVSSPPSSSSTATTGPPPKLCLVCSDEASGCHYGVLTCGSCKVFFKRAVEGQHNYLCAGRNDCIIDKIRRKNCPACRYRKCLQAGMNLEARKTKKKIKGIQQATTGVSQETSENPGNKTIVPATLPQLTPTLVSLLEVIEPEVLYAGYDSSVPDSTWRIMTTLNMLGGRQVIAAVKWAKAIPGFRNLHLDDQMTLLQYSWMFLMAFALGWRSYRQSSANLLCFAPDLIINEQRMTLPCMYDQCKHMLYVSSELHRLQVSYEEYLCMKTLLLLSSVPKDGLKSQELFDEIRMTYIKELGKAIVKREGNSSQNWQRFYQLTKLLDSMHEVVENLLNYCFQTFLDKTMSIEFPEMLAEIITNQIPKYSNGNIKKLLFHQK
Ubiquitin carboxyl-terminal hydrolase 1 (Homo sapiens), sequence (O94782 whole entry, looked up): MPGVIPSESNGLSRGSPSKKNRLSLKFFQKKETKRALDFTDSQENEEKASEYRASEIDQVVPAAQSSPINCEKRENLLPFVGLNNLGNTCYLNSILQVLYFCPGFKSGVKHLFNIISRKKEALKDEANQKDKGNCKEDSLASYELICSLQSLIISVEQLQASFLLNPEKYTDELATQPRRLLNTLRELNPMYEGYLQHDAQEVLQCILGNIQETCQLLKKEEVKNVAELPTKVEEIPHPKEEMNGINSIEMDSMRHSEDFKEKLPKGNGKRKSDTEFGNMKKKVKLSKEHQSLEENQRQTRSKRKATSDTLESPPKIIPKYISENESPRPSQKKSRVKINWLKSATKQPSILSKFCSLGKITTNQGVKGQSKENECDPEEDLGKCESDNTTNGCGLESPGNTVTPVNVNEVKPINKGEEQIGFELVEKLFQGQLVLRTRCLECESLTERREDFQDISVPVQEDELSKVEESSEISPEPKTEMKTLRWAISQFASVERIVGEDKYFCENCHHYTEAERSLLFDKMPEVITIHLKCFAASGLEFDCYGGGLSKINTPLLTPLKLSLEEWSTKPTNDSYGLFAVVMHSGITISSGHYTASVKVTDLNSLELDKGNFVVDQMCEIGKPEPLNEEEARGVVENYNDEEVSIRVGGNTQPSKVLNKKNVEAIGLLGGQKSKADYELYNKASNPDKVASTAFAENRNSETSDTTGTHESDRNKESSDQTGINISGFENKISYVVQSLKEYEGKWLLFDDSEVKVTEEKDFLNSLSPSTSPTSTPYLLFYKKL
Rap guanine nucleotide exchange factor 4 (Homo sapiens), sequence (Q8WZA2 whole entry, looked up): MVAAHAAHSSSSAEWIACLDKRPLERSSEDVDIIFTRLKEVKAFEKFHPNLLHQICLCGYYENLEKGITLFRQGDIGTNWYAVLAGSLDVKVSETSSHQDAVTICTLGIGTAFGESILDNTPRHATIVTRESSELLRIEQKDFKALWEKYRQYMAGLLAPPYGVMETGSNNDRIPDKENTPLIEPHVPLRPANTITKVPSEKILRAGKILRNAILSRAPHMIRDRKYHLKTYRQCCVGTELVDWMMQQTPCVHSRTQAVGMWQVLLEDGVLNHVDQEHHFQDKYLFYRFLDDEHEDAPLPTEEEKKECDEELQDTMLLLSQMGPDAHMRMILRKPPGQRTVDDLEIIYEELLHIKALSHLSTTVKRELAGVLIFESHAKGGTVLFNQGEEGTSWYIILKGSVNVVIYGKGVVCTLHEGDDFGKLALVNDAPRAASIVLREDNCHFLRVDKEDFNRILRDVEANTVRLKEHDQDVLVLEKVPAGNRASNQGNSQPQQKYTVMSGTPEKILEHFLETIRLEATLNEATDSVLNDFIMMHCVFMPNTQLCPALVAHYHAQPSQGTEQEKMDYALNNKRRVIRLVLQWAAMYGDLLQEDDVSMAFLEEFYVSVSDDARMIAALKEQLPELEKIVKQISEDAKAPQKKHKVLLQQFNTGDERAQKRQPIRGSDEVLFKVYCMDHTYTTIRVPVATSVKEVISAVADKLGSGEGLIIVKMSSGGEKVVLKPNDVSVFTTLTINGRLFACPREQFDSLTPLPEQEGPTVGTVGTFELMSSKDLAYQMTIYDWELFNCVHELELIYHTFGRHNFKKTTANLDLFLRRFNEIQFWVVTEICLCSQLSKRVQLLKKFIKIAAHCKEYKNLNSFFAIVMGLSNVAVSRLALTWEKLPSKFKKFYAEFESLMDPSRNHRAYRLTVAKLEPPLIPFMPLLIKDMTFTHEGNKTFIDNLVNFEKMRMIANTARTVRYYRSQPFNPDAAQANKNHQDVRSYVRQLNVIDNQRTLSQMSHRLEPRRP
Cytochrome P450 1A2 (Homo sapiens), sequence (P05177 whole entry, looked up): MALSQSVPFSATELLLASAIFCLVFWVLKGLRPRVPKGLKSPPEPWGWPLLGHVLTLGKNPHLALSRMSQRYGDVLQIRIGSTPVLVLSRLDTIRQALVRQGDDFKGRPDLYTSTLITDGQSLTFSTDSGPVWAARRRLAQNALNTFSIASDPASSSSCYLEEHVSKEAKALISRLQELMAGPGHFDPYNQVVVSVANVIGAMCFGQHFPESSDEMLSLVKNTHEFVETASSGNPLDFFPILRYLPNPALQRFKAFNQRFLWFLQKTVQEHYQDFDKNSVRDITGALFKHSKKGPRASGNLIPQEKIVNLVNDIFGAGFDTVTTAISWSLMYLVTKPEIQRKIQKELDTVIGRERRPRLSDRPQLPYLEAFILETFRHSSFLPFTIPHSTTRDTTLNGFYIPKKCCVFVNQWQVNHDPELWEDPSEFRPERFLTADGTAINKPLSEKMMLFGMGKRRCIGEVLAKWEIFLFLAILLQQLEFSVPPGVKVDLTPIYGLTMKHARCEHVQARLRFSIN
3',5'-cyclic-AMP phosphodiesterase 4B (Homo sapiens), sequence (Q07343 whole entry, looked up): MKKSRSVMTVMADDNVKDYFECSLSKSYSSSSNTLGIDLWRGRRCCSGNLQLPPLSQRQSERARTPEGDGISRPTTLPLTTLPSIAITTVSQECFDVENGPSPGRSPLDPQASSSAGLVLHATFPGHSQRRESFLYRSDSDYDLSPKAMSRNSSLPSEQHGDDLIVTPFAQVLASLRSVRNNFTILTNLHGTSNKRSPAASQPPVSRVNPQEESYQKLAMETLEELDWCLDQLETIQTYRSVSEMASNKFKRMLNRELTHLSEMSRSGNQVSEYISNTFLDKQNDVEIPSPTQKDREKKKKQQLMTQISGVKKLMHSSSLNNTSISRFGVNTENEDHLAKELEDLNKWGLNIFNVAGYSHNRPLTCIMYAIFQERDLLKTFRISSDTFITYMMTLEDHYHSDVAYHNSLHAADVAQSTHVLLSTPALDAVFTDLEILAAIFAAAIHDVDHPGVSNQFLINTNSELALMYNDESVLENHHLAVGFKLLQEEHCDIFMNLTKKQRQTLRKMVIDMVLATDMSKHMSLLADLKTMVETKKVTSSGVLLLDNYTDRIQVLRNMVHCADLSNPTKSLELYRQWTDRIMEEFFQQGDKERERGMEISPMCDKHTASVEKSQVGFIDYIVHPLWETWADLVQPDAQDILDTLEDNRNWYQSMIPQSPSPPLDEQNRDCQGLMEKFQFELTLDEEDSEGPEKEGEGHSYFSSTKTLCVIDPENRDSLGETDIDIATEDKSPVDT

Row | Compound | activity change, negative = inhibition [1] | activity change, negative = inhibition [2] | activity, negative = inhibition [3] | Potency [4] | Potency [5] | Potency [6] | Potency [7] | activity change, negative = inhibition ([8]; at 25.7 µM (top of the series)) | activity change, negative = inhibition ([8]; at 57.5 µM (top of the series)) | max response [8, 18] | max response [8, 19] | Potency [9] | Potency [10] | Potency [11] | Potency [12] | Potency [13] | outcome [14] | outcome [15] | Potency [16] | Potency [17]
1 | CN(C)CCCSC(=N)N | 2.97% (inactive) | -13.3% (inactive) | -1.52% (inactive) | > 20.6 µM (inactive) and > 46 µM (inactive) | > 20.6 µM (inactive) and > 46 µM (inactive) | inactive | inactive | -2.91% (inactive) | 3.5% (inactive) | -7.27% and -5.75% | -5.95% and 13.8% | inactive | inactive | inactive | inactive | inactive | inactive | inactive | inactive | –
2 | CCC(=O)O[C@H](CC(=O)O)C[N+](C)(C)C | – | – | – | > 46 µM (inactive) | > 46 µM (inactive) | inactive | – | – | 3.1% (inactive) | -8.23% | -5.22% | inactive | inactive | inactive | inactive | – | – | – | – | –
3 | NCCC(=O)O | – | – | – | > 46 µM (inactive) | – | inactive | inactive | – | -2.51% (inactive) | -17.6% | -21.9% | inactive | inactive | inactive | inactive | – | – | – | – | inactive
4 | CCCCCCCCCC(=O)O[C@H](CC(=O)O)C[N+](C)(C)C | – | – | – | > 46 µM (inactive) | > 46 µM (inactive) | inactive | – | – | 3.92% (inactive) | -0.114% | -1.87% | inactive | inactive | inactive | inactive | – | – | – | – | –
5 | Cc1ccccc1N=C(N)Nc1ccccc1C | – | – | – | – | > 46 µM (inactive) | inactive | – | – | 3.82% (inactive) | 2.46% | 7.24% | inactive | inactive | inactive | inactive | – | – | – | – | inactive
